The text below walks through data of PubChem BioAssay (NCATS).

Inconclusive results are not listed. Values without a mark were called inactive. The source made the active and inactive calls. Calls come from the whole dose curve; as a rule, active = well fitted cell-killing curve with a large enough effect; inconclusive = small, poorly fitted or top-dose-only effect; inactive = no such curve, though single readings can be large or run the other way. Where a SMILES comes first, the peptide text is derived from it. [ ]: non-standard residue; d: D form. pGlu = O=C1CC[C@@H](C(=O)O)N1
% is set by controls: 0 for no effect and ±100 for the full control effect; potency is the fitted concentration of half-maximal effect.

The experiment can be described thus: qHTS of pediatric cancer cell lines to identify multiple opportunities for drug repurposing: Primary screen for MG 63 (6-TG R) cells (AID 1347105). Note: nearly all actives have a fitted effect of over 50% in size. The note with it: MG 63 (6-TG R) viability, CellTiter-Glo, 48 h; series mostly up to 46 µM; activity change, negative = cytotoxic: at the top concentration. The text has this:
Drug repurposing or repositioning has been offered as a strategy for drug development in oncology programs. This approach has special potential for childhood cancers and other rare or orphan diseases, where the expected return on new drug development has been a disincentive to pharmaceuticals. […] In this project we exploit the poly-pharmacology of drugs to discover new indications via phenotypic screening of a panel of 19 well-characterized cell lines derived from solid tumors seen in children and adolescents. The goal is to identify approved drugs with previously unrecognized anticancer properties that has the potential to reveal new mechanisms and biological processes involved in carcinogenesis or drug resistance. We employed a titration-based paradigm (quantitative high-throughput screening or qHTS), where all compounds were tested at multiple concentrations for their effect on cell viability. Concentration-response curves (CRCs) were derived directly from the primary screen, and both potency and efficacy values were used to identify compounds with robust bioactivity profiles. We screened the NIH Chemical Genomics Center (NCGC) Pharmaceutical Collection (NPC) and Mechanism Interrogation Plate (MIPE) small molecule collections of approved and investigational compounds against these cell lines; and measured metabolically active cells after 48 hours of compound treatment as a proxy for cell viability. […] Assay Submitter: Nathalia J. Martinez, National Center for Advancing Translational Sciences, National Institutes of Health, Rockville, MD, USA; email: natalia.martinez@nih.gov Shen, M et al. Quantitative high-throughput phenotypic screening of pediatric cancer cell lines identifies multiple opportunities for drug repurposing. Oncotarget 2017 Dec 19;9(4):4758-4772. PMID 29435139.
The cells were obtained from University of North Carolina (UNC), Pediatric Preclinical Testing Program (PPT), and Coriell Institute (CI). qHTS cell viability assay: Cells were assayed in growth media at a density of 500-1,000 cells/well. Five microliters of cells were dispensed into 1,536-well, white, solid-bottom, TC-treated plates (Greiner Bio One) using a multidrop dispenser and incubated at 37 degrees C, 5% CO2, under a humidified atmosphere for 5 hours. Twenty-three nanoliters of compounds and controls (neutral control DMSO or positive control bortezomib at final concentration of 2.3 µM) were subsequently transferred by Kalypsys pintool. For primary screens, the MIPE collection was tested at 11-point dilutions (final concentrations range from 0.78 nM to 46 µM) and the NPC collection at 8-point dilutions (final concentrations range from 0.59 nM to 46 µM). Compounds tested in follow-up screens were assayed at 11-point dilutions. Cells were incubated for 48 hours, followed by addition of 3 µL of CellTiter-Glo (Promega). After a 15 min incubation at room temperature, samples were analyzed for luminescence intensity using a ViewLux High-throughput CCD imager equipped with clear filters.
As for `Nc1nc2ccccc2n1Cc1ccc(F)cc1`, the “activity change, negative = cytotoxic” value was -14.8%.
Take `O=c1[nH]c2ccccc2c(=O)n1CCCl`: the “activity change, negative = cytotoxic” value was -18.2%.
The same measure, in the same setting: the same measure for `O=C(O)Cn1c(=O)n(Cc2ccc(Br)cc2F)c(=O)c2ccc(Cl)cc21`: 3.07%; for `C[C@H](CN1CCCC1)C(=O)c1ccc(C(F)(F)F)cc1`: -8.52%.
The same measure, in the same setting: with `CCCC(=O)O[C@]1(C(=O)CC)CC[C@H]2[C@@H]3CCC4=CC(=O)CC[C@]4(C)[C@H]3[C@@H](O)C[C@@]21C` the figure was -11.5%; with `O=C(O)c1[nH]n(-c2ccc(S(=O)(=O)O)cc2)c(=O)c1N=Nc1ccc(S(=O)(=O)O)cc1`, -24.1%.
Turning to `N#C/C(=C1/SC[C@@H](c2ccc(Cl)cc2Cl)S1)n1ccnc1`, the “activity change, negative = cytotoxic” value was -4.46%.
Turning to `COc1ccc2c(c1)CCCC2=O`, the “activity change, negative = cytotoxic” value was 7.67%.
In the case of `CCOC(=O)N1CCC(n2c(=O)[nH]c3cc(Cl)ccc32)CC1`, the “activity change, negative = cytotoxic” value is 0.0615%.
On to `COC(=O)c1c(Cl)c(Cl)c(C(=O)OC)c(Cl)c1Cl`, for which the “activity change, negative = cytotoxic” value was -12.1% [at 92.7 µM].
In the case of `NC(=O)COCCN1CCN(C(c2ccccc2)c2ccc(Cl)cc2)CC1` (stereo not given), the “activity change, negative = cytotoxic” value was -11.2%.
For `Nc1ccc(O)cc1`, the “activity change, negative = cytotoxic” value was 6.84%.
Consider `CN1CCC(=C2c3ccccc3CCc3cccnc32)CC1`, for which the “activity change, negative = cytotoxic” value is -6.57%.
`CCOC(=O)C(=O)CCCCCCl`: the “activity change, negative = cytotoxic” value is 0.248%.
On to `O=C1Cc2cc(Cl)ccc2N1`, for which the “activity change, negative = cytotoxic” value is -5.67%.
On to `O=C(O)C1CCC1`, for which the “activity change, negative = cytotoxic” value was 4.36%.
For `C/C(=C1\CCOC(=O)S1)N(C=O)Cc1cnc(C)nc1N`, the “activity change, negative = cytotoxic” value is -24%.
Turning to `CCNC(=O)[C@@H]1CCCN1C(=O)[C@H](CCCN=C(N)N)NC(=O)[C@H](CC(C)C)NC(=O)CNC(=O)[C@H](Cc1ccc(O)cc1)NC(=O)[C@H](CO)NC(=O)[C@H](Cc1c[nH]c2ccccc12)NC(=O)[C@H](Cc1cnc[nH]1)NC(=O)[C@@H]1CCC(=O)N1` ([pGlu]HWSYGLRP-NHEt), the “activity change, negative = cytotoxic” value is -8.33%.
Turning to `CNC(=O)c1cnn(-c2nc(N)c3ncn([C@@H]4O[C@H](CO)[C@@H](O)[C@H]4O)c3n2)c1`, the “activity change, negative = cytotoxic” value is -6.84%.
Regarding `CC1CCCCN1CCCOC(=O)c1ccc(OC2CCCCC2)cc1` (stereo not given), the “activity change, negative = cytotoxic” value was 10.9%.
With `COc1cc(C(=O)OC(COCCC(C)C)CN2CCOCC2)cc(OC)c1OC` (stereo not given), the “activity change, negative = cytotoxic” value is -24.5%.
The same measure, in the same setting: the same measure for `CCN1CCN(C(=O)N[C@@H](C(=O)N[C@@H]2C(=O)N3[C@@H]2SC(C)(C)[C@H]3C(=O)O)c2ccccc2)C(=O)C1=O`: 7.28%; for `O=C(O)/C=C(\CC(=O)O)C(=O)O`: 10.5%; for `CCCCCCCC(=O)[O-].CCCCCCCC(=O)[O-].[Zn+2]`: 11.8%.
For the compound `O=C(O)C(=O)Nc1cccc(-c2nn[nH]n2)c1`, the “activity change, negative = cytotoxic” value was -12%.
Consider `Cc1onc(-c2ccccc2)c1C(=O)Cl`, for which the “activity change, negative = cytotoxic” value was -20.2%.
Take `CN1CCC(N(Cc2cccs2)c2ccccc2)CC1`: the “activity change, negative = cytotoxic” value is -16.3%.
Turning to `CCCCN(CCN(CCCC)C(=O)N1CCOCC1)C(=O)N1CCOCC1`, the “activity change, negative = cytotoxic” value was -21.1%.
In the case of `Clc1ccc2c(c1)Nc1ccccc1S2`, the “activity change, negative = cytotoxic” value is -12.9%.
On the same count and under the same terms, the same measure for `O=C1CC2(CCCC2)CC(=O)N1CCNCC1COc2ccccc2O1` (stereo not given): -3.53%; for `CCOc1ncc(F)c(=O)[nH]1`: -18%.
Regarding `CC(=O)[C@H]1CC[C@H]2[C@@H]3C=CC4=CC(=O)CC[C@@]4(C)[C@@H]3CC[C@]12C`, the “activity change, negative = cytotoxic” value was -15.8%.
Consider `Nc1ccc(C(=O)OCC(O)CO)cc1` (stereo not given), for which the “activity change, negative = cytotoxic” value is -18.7%.
Take `C[C@H]1C[C@H]2[C@@H]3CCC4=CC(=O)C=C[C@]4(C)[C@H]3C(=O)C[C@]2(C)[C@@]1(O)C(=O)CO`: the “activity change, negative = cytotoxic” value was -7.56%.
`Nc1ncnc2c1ncn2Cc1c(F)cccc1Cl`: the “activity change, negative = cytotoxic” value is 2.22%.
Take `Cc1nc([N+](=O)[O-])cn1-c1ccc([N+](=O)[O-])cc1`: the “activity change, negative = cytotoxic” value was 33.6%.
`O=C(Nc1ccc(Cl)cc1)Nc1ccc(Cl)c(C(F)(F)F)c1`: the Potency was 21.1 µM (active).
Consider `Cc1oc(-c2ccccc2)nc1CCC(=O)c1ccc(CC2SC(=O)NC2=O)cc1` (stereo not given), for which the “activity change, negative = cytotoxic” value was -19.8%.
On the same count and under the same terms, the same measure for `CC(C)(C)c1nnc(NS(=O)(=O)c2ccccc2)s1`: -1.03%.
For the compound `CCCCCCCCCCCCCCCC[N+](C)(C)Cc1ccccc1`, the Potency is 26.6 µM (active).
